# The supplement of paper PMC12282887
# ± gives the standard deviation of the averaged measurements.
# Experiments:
# Assay in all cases: promoter activity interaction Z-score (Lux/OD deviation from empty-vector control); higher = stronger promoter induction by the compound
# [1] = test system: E. coli BW25113 acrABp lux reporter
# In short: (§1)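 Wild-type E. coli BW25113 and three single-gene deletion strains, each carrying a low-copy luxCDABE promoter reporter, were grown at 37°C in 40 µl LB Lennox per well of a 384-well plate. Every compound was applied at four 1:2 dilutions in biological duplicates, and OD600 and luminescence were read every 30 min for 12 h. Integration covered 0–8 h for wild type and 1–9 h for deletion strains, and wells under 10% of the median growth value were removed. Scores are Z-transformed residuals of growth-normalised luminescence fitted against a control.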
# [2] = test system: E. coli BW25113 marRABp lux reporter
# In short: as §1
# [3] = test system: E. coli BW25113 micFp lux reporter
# In short: as §1
# [4] = test system: E. coli BW25113 ompFp lux reporter
# In short: as §1
# [5] = test system: E. coli BW25113 robp lux reporter
# In short: as §1
# [6] = test system: E. coli BW25113 soxSp lux reporter
# In short: as §1
# [7] = test system: E. coli BW25113 tolCp lux reporter
# In short: as §1
# [8] = 23 µg/ml, genetic background: wild type
# [9] = 23 µg/ml, genetic background: ΔmarA
# [10] = 23 µg/ml, genetic background: Δrob
# [11] = 23 µg/ml, genetic background: ΔsoxS
# [12] = 46 µg/ml, genetic background: wild type
# [13] = 46 µg/ml, genetic background: ΔmarA
# [14] = 46 µg/ml, genetic background: Δrob
# [15] = 46 µg/ml, genetic background: ΔsoxS
# [16] = 92.1 µg/ml, genetic background: wild type
# [17] = 92.1 µg/ml, genetic background: ΔmarA
# [18] = 92.1 µg/ml, genetic background: Δrob
# [19] = 92.1 µg/ml, genetic background: ΔsoxS
# [20] = 184.2 µg/ml, genetic background: wild type
# [21] = 184.2 µg/ml, genetic background: ΔmarA
# [22] = 184.2 µg/ml, genetic background: Δrob
# [23] = 184.2 µg/ml, genetic background: ΔsoxS
structure (smiles),measurement,setting,value
COc1cc(/C=C/C(=O)CC(=O)/C=C/c2ccc(O)c(OC)c2)ccc1O [Curcumin],promoter activity interaction Z-score,[1]; [8],-0.214 ± 0.21
same,promoter activity interaction Z-score,[1]; [9],1.82 ± 1
same,promoter activity interaction Z-score,[1]; [10],0.162 ± 0.49
same,promoter activity interaction Z-score,[1]; [11],0.139 ± 0.18
same,promoter activity interaction Z-score,[1]; [12],0.341 ± 0.83
same,promoter activity interaction Z-score,[1]; [13],1.2 ± 0.066
same,promoter activity interaction Z-score,[1]; [14],0.14 ± 0.34
same,promoter activity interaction Z-score,[1]; [15],0.0402 ± 0.48
same,promoter activity interaction Z-score,[1]; [16],0.529 ± 0.2
same,promoter activity interaction Z-score,[1]; [17],1.08 ± 0.031
same,promoter activity interaction Z-score,[1]; [18],0.869 ± 0.75
same,promoter activity interaction Z-score,[1]; [19],0.0855 ± 0.34
same,promoter activity interaction Z-score,[1]; [20],0.33 ± 0.052
same,promoter activity interaction Z-score,[1]; [21],1.06 ± 1.1
same,promoter activity interaction Z-score,[1]; [22],1.36 ± 1.6
same,promoter activity interaction Z-score,[1]; [23],0.0296 ± 0.41
same,promoter activity interaction Z-score,[2]; [8],0.0587 ± 1
same,promoter activity interaction Z-score,[2]; [9],0.238 ± 0.1
same,promoter activity interaction Z-score,[2]; [10],0.099 ± 0.28
same,promoter activity interaction Z-score,[2]; [11],0.112 ± 0.41
same,promoter activity interaction Z-score,[2]; [12],-0.237 ± 0.12
same,promoter activity interaction Z-score,[2]; [13],0.377 ± 0.29
same,promoter activity interaction Z-score,[2]; [14],-0.00179 ± 0.26
same,promoter activity interaction Z-score,[2]; [15],-0.0875 ± 0.19
same,promoter activity interaction Z-score,[2]; [16],0.812 ± 0.01
same,promoter activity interaction Z-score,[2]; [17],1.05 ± 0.41
same,promoter activity interaction Z-score,[2]; [18],0.00921 ± 0.51
same,promoter activity interaction Z-score,[2]; [19],-0.225 ± 0.28
same,promoter activity interaction Z-score,[2]; [20],0.402 ± 1
same,promoter activity interaction Z-score,[2]; [21],-0.341 ± 0.046
same,promoter activity interaction Z-score,[2]; [22],0.198 ± 0.15
same,promoter activity interaction Z-score,[2]; [23],-0.312 ± 0.3
same,promoter activity interaction Z-score,[3]; [8],-0.542 ± 0.23
same,promoter activity interaction Z-score,[3]; [9],0.217 ± 0.034
same,promoter activity interaction Z-score,[3]; [10],-0.24 ± 0.022
same,promoter activity interaction Z-score,[3]; [11],-0.0851 ± 0.53
same,promoter activity interaction Z-score,[3]; [12],-0.984 ± 0.24
same,promoter activity interaction Z-score,[3]; [13],0.275 ± 0.043
same,promoter activity interaction Z-score,[3]; [14],-0.0884 ± 0.0078
same,promoter activity interaction Z-score,[3]; [15],0.00161 ± 0.34
same,promoter activity interaction Z-score,[3]; [16],-0.158 ± 0.37
same,promoter activity interaction Z-score,[3]; [17],0.257 ± 0.096
same,promoter activity interaction Z-score,[3]; [18],-0.122 ± 0.094
same,promoter activity interaction Z-score,[3]; [19],-0.241 ± 0.17
same,promoter activity interaction Z-score,[3]; [20],-0.608 ± 0.096
same,promoter activity interaction Z-score,[3]; [21],0.122 ± 0.096
same,promoter activity interaction Z-score,[3]; [22],-0.251 ± 0.11
same,promoter activity interaction Z-score,[3]; [23],0.0295 ± 0.21
same,promoter activity interaction Z-score,[4]; [8],-0.638 ± 0.26
same,promoter activity interaction Z-score,[4]; [9],0.332 ± 0.5
same,promoter activity interaction Z-score,[4]; [10],0.137 ± 1.3
same,promoter activity interaction Z-score,[4]; [11],-0.824 ± 0.29
same,promoter activity interaction Z-score,[4]; [12],-0.568 ± 0.12
same,promoter activity interaction Z-score,[4]; [13],0.31 ± 0.57
same,promoter activity interaction Z-score,[4]; [14],0.208 ± 0.91
same,promoter activity interaction Z-score,[4]; [15],-0.0625 ± 1.2
same,promoter activity interaction Z-score,[4]; [16],-0.201 ± 0.71
same,promoter activity interaction Z-score,[4]; [17],-0.362 ± 0.33
same,promoter activity interaction Z-score,[4]; [18],0.836 ± 0.9
same,promoter activity interaction Z-score,[4]; [19],-0.27 ± 0.58
same,promoter activity interaction Z-score,[4]; [20],-0.368 ± 0.11
same,promoter activity interaction Z-score,[4]; [21],-0.675 ± 0.88
same,promoter activity interaction Z-score,[4]; [22],-0.647 ± 0.46
same,promoter activity interaction Z-score,[4]; [23],-0.351 ± 0.82
same,promoter activity interaction Z-score,[5]; [8],0.788 ± 0.71
same,promoter activity interaction Z-score,[5]; [9],1.07 ± 0.14
same,promoter activity interaction Z-score,[5]; [10],0.0477 ± 0.46
same,promoter activity interaction Z-score,[5]; [11],0.332 ± 0.6
same,promoter activity interaction Z-score,[5]; [12],0.38 ± 0.33
same,promoter activity interaction Z-score,[5]; [13],1.13 ± 0.87
same,promoter activity interaction Z-score,[5]; [14],0.606 ± 0.79
same,promoter activity interaction Z-score,[5]; [15],0.859 ± 0.5
same,promoter activity interaction Z-score,[5]; [16],0.913 ± 0.078
same,promoter activity interaction Z-score,[5]; [17],0.411 ± 0.0043
same,promoter activity interaction Z-score,[5]; [18],0.829 ± 1.5
same,promoter activity interaction Z-score,[5]; [19],-0.797 ± 0.19
same,promoter activity interaction Z-score,[5]; [20],-0.161 ± 0.49
same,promoter activity interaction Z-score,[5]; [21],0.0014 ± 0.21
same,promoter activity interaction Z-score,[5]; [22],0.959 ± 1.3
same,promoter activity interaction Z-score,[5]; [23],0.501 ± 0.48
same,promoter activity interaction Z-score,[6]; [8],-0.156 ± 0.019
same,promoter activity interaction Z-score,[6]; [9],0.209 ± 0.098
same,promoter activity interaction Z-score,[6]; [10],-0.0921 ± 0.039
same,promoter activity interaction Z-score,[6]; [11],0.264 ± 0.5
same,promoter activity interaction Z-score,[6]; [12],-0.559 ± 0.02
same,promoter activity interaction Z-score,[6]; [13],0.12 ± 0.11
same,promoter activity interaction Z-score,[6]; [14],-0.0695 ± 0.0052
same,promoter activity interaction Z-score,[6]; [15],0.244 ± 0.33
same,promoter activity interaction Z-score,[6]; [16],-0.204 ± 0.11
same,promoter activity interaction Z-score,[6]; [17],-0.148 ± 0.051
same,promoter activity interaction Z-score,[6]; [18],-0.206 ± 0.015
same,promoter activity interaction Z-score,[6]; [19],-0.186 ± 0.41
same,promoter activity interaction Z-score,[6]; [20],-0.42 ± 0.036
same,promoter activity interaction Z-score,[6]; [21],-0.399 ± 0.12
same,promoter activity interaction Z-score,[6]; [22],-0.341 ± 0.14
same,promoter activity interaction Z-score,[6]; [23],-0.153 ± 0.15
same,promoter activity interaction Z-score,[7]; [8],-0.731 ± 0.53
same,promoter activity interaction Z-score,[7]; [9],-0.0769 ± 0.49
same,promoter activity interaction Z-score,[7]; [10],-0.819 ± 0.47
same,promoter activity interaction Z-score,[7]; [11],0.356 ± 0.35
same,promoter activity interaction Z-score,[7]; [12],-0.815 ± 0.45
same,promoter activity interaction Z-score,[7]; [13],0.181 ± 0.66
same,promoter activity interaction Z-score,[7]; [14],-0.0696 ± 0.8
same,promoter activity interaction Z-score,[7]; [15],-0.467 ± 0.52
same,promoter activity interaction Z-score,[7]; [16],-0.469 ± 0.65
same,promoter activity interaction Z-score,[7]; [17],0.826 ± 0.17
same,promoter activity interaction Z-score,[7]; [18],-0.739 ± 0.063
same,promoter activity interaction Z-score,[7]; [19],0.259 ± 0.43
same,promoter activity interaction Z-score,[7]; [20],-0.549 ± 0.6
same,promoter activity interaction Z-score,[7]; [21],-0.037 ± 0.23
same,promoter activity interaction Z-score,[7]; [22],-0.376 ± 0.11
same,promoter activity interaction Z-score,[7]; [23],0.000633 ± 0.47
